The full list was thinned out, with hits kept by preference.
RBX1-CUL1 inh – blocks human RBX1-Cullin-1 di-ubiquitin formation; P62877+Q13616; in vitro K48 di-Ub FRET, acceptor:donor ratio, 45 min; inhibition, % at 10 µM; 0.6% of 140,000 active; AID 1347404; in the data active means inhibition above about 25%
Starred values were filed as active, the others as inactive.

SMILES	RBX1-CUL1 inh
COCCc1nc2ccc(C(=O)N(C)Cc3nc4ccc(F)cc4[nH]3)cc2o1	-2.9
O=C1NN(c2ccc(Cl)cc2)C(=O)/C1=C\c1ccc(F)cc1	38.5*
Cc1ccc(-c2n[nH]c(=S)n2/N=C/C=C/c2ccco2)cc1	6.4
O=C(O)c1cc(N2C(=O)/C(=C\c3ccc(-c4ccc(Br)cc4)o3)C=C2c2ccccc2)ccc1O	97.1*
CCc1c([O-])[n+](-c2ccccc2)c2ccc(-c3ccccc3)nn2c1=O	1.4
O=C1NN(c2ccccc2)C(=O)/C1=C/c1ccc(OCc2ccc(Cl)c(Cl)c2)cc1	-12.7
O=C(O)CSc1cc(NS(=O)(=O)c2ccc3ccccc3c2)c2ccccc2c1O	89.4*
O=C(Oc1cccc2c1Oc1nc3ccccc3nc1O2)c1cccs1	1.8
CCOC(=O)c1cnc(SC)nc1SC(=N)N	-4.5
Cc1ccc([C@@H]2Nc3c(ccc(C(=O)O)c3C)[C@@H]3C=CC[C@@H]32)cc1	97.2*
COC(=O)c1nc2[nH]c(=O)[nH]c(=O)c2nc1C(=O)OC	7.4
Cc1ccc(OCc2nnc(NC(=O)c3ccc(Br)cc3)s2)cc1	9.8
CC(=O)c1coc2ccc3ccccc3c2c1=O	5.5
CC(C)(C)NC(=O)c1ccc2c(c1)C(=O)N(C1CCCCC1)C2=O	-0.3
O=c1/c(=C\c2cc3c(cc2[N+](=O)[O-])OCO3)sc2n1C(c1cccs1)C1=C(N=2)c2ccccc2CC1 (configuration not stated)	-7.2
COc1ccc(N=C2SC(=Nc3ccccc3)C(=Nc3ccccc3)N2c2ccc(OC)cc2)cc1	3.2
COC(=O)c1ccc(C2Nc3ccccc3-c3nnc(SCc4ccc(C)cc4)nc3O2)cc1 (configuration not stated)	-3.3
CCCCOc1ccc(C(=O)C2C(=O)C(=O)N(CCCOC)C2c2ccc(O)c(OC)c2)cc1C (configuration not stated)	1.4
O=C1NC(=S)N(c2ccccc2F)C(=O)/C1=C/c1cccn1-c1cccc(C(=O)O)c1	100.9*
CCOC(=O)c1ccc(-c2ccc(/C=C3\C(=O)NN(c4ccc(Br)c5ccccc45)C3=O)o2)cc1	8.5
CCOC(=O)c1sc(SC)c(C#N)c1O	-2.4
CC(=O)ONc1cccc([N+](=O)[O-])c1	-3.2
Cc1ccc(-c2nc3ccc(C)cc3c(C(=O)OCC(=O)C(C)(C)C)c2C)cc1	10.4
N#Cc1c(N)[n+]([O-])c2cc(NCCO)c(F)cc2[n+]1[O-]	28.0*
COC(=O)c1cc2nnsc2n1C(=O)OC	5.3
SMILES	RBX1-CUL1 inh
COc1ccccc1/C=C/C(=O)C1C=C(Br)C=C(Br)C(=O)C1=O (configuration not stated)	27.6*
CCOc1cc(/C=N\NC(=O)c2ccc(NC(=O)C(C)(C)C)cc2)ccc1OC(=O)/C=C/c1ccccc1	9.5
Cc1cc(=O)[nH]c(SCC(=O)c2ccc(O)c(O)c2)n1	15.4
COc1ccccc1C1NCCS1 (configuration not stated)	33.1*
O=C(CCC1(Cc2ccc(F)cc2)CCC(=O)N1)NCc1nc(-c2ccccc2)no1 (configuration not stated)	6.7
CC1=NC(=S)NC(c2ccccc2Cl)C1C(N)=O (configuration not stated)	2.5
COCc1c(C(=O)NC2CCCCC2)nnn1-c1ccc(C)cc1	-2.1
CCOC(=O)C1=C(C)N=c2s/c(=C\c3cc(Cl)cc(Cl)c3O)c(=O)n2C1c1ccccc1Cl (configuration not stated)	-28.9
COc1ccc(CNc2c(F)c(F)c3nc4snc(C)c4cc3c2F)cc1	-5.9
COc1ccccc1NC(=O)CSc1ncc2c(n1)-c1cc(Cl)ccc1N(C)S2(=O)=O	-8.1
O=C1NN(c2ccc(F)c(Cl)c2)C(=O)/C1=C\c1cccc(OC(=O)c2cccs2)c1	97.1*
Cc1ccc(COc2ccc(Cl)cc2/C=C2\C(=O)NN(c3ccccc3)C2=O)cc1	9.3
O=C1NN(c2ccccc2)C(=O)/C1=C/c1cc(Cl)ccc1OCc1ccc(Cl)cc1	41.0*
NS(=O)(=O)c1ccc(-n2cccc2/C=C2/C(=O)NN(c3ccccc3)C2=O)cc1	-1.2
CN(C1=NC(=O)NC(=O)C1)c1ccccc1	-2.7
Cc1cc(OC(=O)C2CCCCC2)c(C(C)C)cc1Cl	-4.2
Cc1nc(Cl)c(C#N)c(C)c1Cl	7.8
Nc1cc(S(=O)(=O)O)cc(C(=O)O)c1O	11.6
COc1cccc(CC2(CO)CCCN(C(=O)C3=C(C)OCCO3)C2)c1 (configuration not stated)	-2.7
CCOc1cc(C=C2C(=O)NC(=S)NC2=O)cc(Cl)c1OCCOc1ccc(OC)cc1	-7.9
Cc1ccc(CCC(=O)N2CCN(c3cccc(C)c3C)CC2)cc1	12.6
N#CC1=c2s/c(=C\c3ccc(-c4ccccc4)o3)c(=O)n2C(=N)C(C#N)C1c1ccc(-c2ccccc2)o1 (configuration not stated)	55.8*
CCN1CC=C2C(C#N)C(=N)C(C#N)(C#N)C(c3ccc(SC)cc3)C2C1 (configuration not stated)	67.9*
COc1cc(/C=C2\C(=O)NN(c3ccccc3)C2=O)cc(Cl)c1OCCCOc1ccc(C)cc1	92.1*
CN1C(=O)C=C(c2ccccc2)CC1=O	98.6*
SMILES	RBX1-CUL1 inh
CCOc1cc(C)c(C(C)C)cc1S(=O)(=O)N1c2ccccc2CC1C (configuration not stated)	4.1
COc1cc(OC)nc(Oc2cccc(OC)c2N)n1	4.0
CCCCC1(C)OC(=O)C(=Cc2ccc(-c3cc(C(=O)O)ccc3Cl)o2)C(=O)O1 (configuration not stated)	85.0*
CCOc1ccc(-c2csc(NC(=O)c3c(-c4ccccc4)noc3C)c2C(=O)OC)cc1	1.0
C/C(=N\Nc1ccc2nnc(C)n2n1)c1ccc(F)cc1	-0.2
COc1cc(/C=C2\C(=O)NN(c3ccccc3)C2=O)cc(Cl)c1OCCCOc1ccc(Cl)cc1	11.8
O=C1C=C(c2ccccc2)OC(=O)C1	1.4
CCc1cccc(C)c1NC(=O)CCn1nc(C)c2c(C)n(-c3ccccc3)nc2c1=O	1.8
COc1cccc(C=C2C(=O)c3ccccc3C2=O)c1OC(C)C	-7.5
CCc1cc2c(cc1OC(C)=O)C(=O)c1ccccc1C2=O	10.1
C=CCN1C(=O)/C(=C\c2ccc(N(C)C)cc2)N=C1SCC(=O)Nc1ccccc1	12.5
COc1ccc(C2Nc3ncccc3NC3=C2C(=O)CCC3)cc1 (configuration not stated)	5.0
Cc1ccc2c(c1)CN(Cc1ccc(OCCO)cc1)CC(c1ccsc1)O2 (configuration not stated)	0.2
Cc1cc2c(c(=O)o1)C(c1c(Cl)cccc1Cl)C(C#N)C(=N)O2 (configuration not stated)	-2.1
COc1ccc(C[C@H]2C(=O)N[C@@H](C)C(=O)N2C)cc1	9.2
CCOc1cc(/C=C2\C(=O)NN(c3ccccc3)C2=O)cc(Br)c1OCc1c(Cl)cccc1Cl	28.2*
O=C1c2ccccc2-c2ncccc21	-6.6
COc1ccc2nc(Cl)c(-c3nnc4c(Cl)nc5ccccc5n34)cc2c1	-9.4
N#Cc1c(-c2ccccc2)c(-c2ccccc2)n(Cc2ccco2)c1NC(=O)c1cccs1	-2.9
Cc1cc(C)n2cc(CSC(=N)N)nc2n1	6.6
Cc1c(N=NC2C(=O)N(c3ccccc3)N=C2N)c(=O)n(-c2ccccc2)n1C (configuration not stated)	-5.4
O=C(O)c1ccc(-c2ccc(/C=C3\SC(=O)N(CC(=O)N4CCOCC4)C3=O)o2)cc1Cl	-1.3
COc1cc(C=C2C(=O)NC(=O)NC2=O)cc(I)c1OC	-0.1
O=C1Nc2ccccc2C(=O)C1N1CCOCC1 (configuration not stated)	0.4
O=S(Cc1ccc(Oc2ccccc2)cc1)CC(O)CO (configuration not stated)	8.4
SMILES	RBX1-CUL1 inh
Oc1ccc(-n2c(-c3ccccc3)ccc2-c2ccccc2)cc1	-8.5
CCOC(=O)c1c(C)sc(-c2c(-c3cc(C)ccc3C)[nH]c3c2c(=O)n(C)c(=O)n3C)c1O	21.8
CCc1ccc(/C=C2\C(=O)NC(=S)N(C)C2=O)cc1	-2.4
O=C1C(=Cc2ccc(-c3cc(Cl)ccc3Cl)o2)C(=O)N(c2ccccc2)C(=S)N1c1ccccc1	-11.1
CCCCOc1ccc(C(=O)C2C(=O)C(=O)N(CCOC)C2c2ccc(CC)cc2)cc1C (configuration not stated)	40.6*
O=C(c1ccccc1)C1C(c2ccccc2)=NC(=S)NC1c1cc(Cl)c(O)c(Br)c1 (configuration not stated)	-9.1
